C diff growth: blocks growth of Clostridium difficile; Clostridium difficile clinical isolate growth, OD600, 24 h; stronger effect = lower value; growth activity, negative = inhibition, % at 16 µg/mL (by protocol); 86,000 tested, 0.25% active; AID 1259249;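 active means mean growth activity at or below -80% and every replicate also at or below -80%; inconclusive means mean at or below -80% but some replicate above -80%; inactive means mean growth activity above -80%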
Pf Dd2 inh: P. falciparum Dd2 growth inhibition | activity change, % at 10 µM | AID 1159554 | 94,000 tested, 2.3% active | SYBR Green, 72 h; stronger effect = lower value; in the data active means activity change below about -80%; inconclusive means no clear call, values can overlap the other calls
T cruzi growth-1: inhibitors of T. cruzi proliferation; T. cruzi beta-gal in NIH3T3, GalScreen luminescence, 90 h; inhibition, % at 8.34 µM; 77,000 tested, 5.9% active;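 active means mean inhibition above about 93%, with at least 55% of replicates each passing it, limit read from the data, passing the limit was not always enough; inconclusive means only one of those two conditions holds; inactive means neither condition holds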
T cruzi growth-2: inhibitors of T. cruzi proliferation; T. cruzi beta-gal in NIH3T3, GalScreen luminescence, 90 h; shares compounds with T cruzi growth-1; inhibition, % at 8.35 µM; 5,600 tested, 72% active;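 active means mean replicate inhibition above about 95% and at least 55% of replicates individually reaching it, limit read from the data; inconclusive means only one of the two criteria is met; inactive means neither criterion is met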
T cruzi growth-3: Trypanosoma cruzi proliferation inhibition; shares compounds with T cruzi growth-1; T. cruzi beta-gal in NIH3T3, GalScreen luminescence, 90 h; inhibition, % at 2.09 µM; 5,600 tested, 21% active;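 active means mean inhibition above about 95%, with at least 55% of replicates also reaching it, limit read from the data; inconclusive means meets just one of the two conditions; inactive means meets neither condition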
3T3 cytotox: NIH/3T3 (mouse) viability loss; 5,600 tested, 14% active; shares compounds with T cruzi growth-1; NIH/3T3 viability, CellTiter-Glo ATP luminescence, 90 h; AID 651742; cytotoxicity (signal decrease), % at 8.35 µM;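 active means mean signal decrease across replicates above about 35% based on untreated-well scatter, with enough replicates individually passing, limit read from the data; inconclusive means no rule stated though some were filed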
NIH3T3 tox 2: cytotoxicity in mouse NIH/3T3 fibroblasts; shares compounds with T cruzi growth-1; NIH/3T3 viability, CellTiter-Glo ATP luminescence, 90 h; inhibition, % at 24.9 µM; 5,600 tested, 56% active;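 active means mean loss of cell viability signal at or above a set limit, and enough replicates individually reaching it; inconclusive means meets only the mean limit or only the replicate share; inactive means meets neither condition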
A number is an active result; 0 = inactive; ? = inconclusive; - = not tested or not shown. Hits are enriched below; roughly 6.7% of the tested compounds scored in any of these assays.

SMILES	C diff growth	Pf Dd2 inh	T cruzi growth-1	T cruzi growth-2	T cruzi growth-3	3T3 cytotox	NIH3T3 tox 2
C/C=C/c1ccc([C@H]2[C@@H](C#N)N(c3ncc(CC)s3)[C@H]2CO)cc1	0	0	101	106	100	0	0
COc1ccc(NC(=O)Nc2ccc3c(c2)C(=O)N([C@@H](C)CO)C[C@@H](C)[C@H](CN(C)C(=O)Nc2ccc(C(F)(F)F)cc2)OCCCC[C@@H](C)O3)cc1	0	0	114	109	109	0	0
C[C@@H]1CCCCO[C@H](CN(C)C(=O)CCC(F)(F)F)[C@H](C)CN([C@H](C)CO)C(=O)c2cc(NS(=O)(=O)c3ccc(Cl)cc3)ccc2O1	0	0	101	100	0	0	0
CCc1cnc(N2[C@@H](C#N)[C@@H](c3ccc(-c4cccc(F)c4)cc3)[C@@H]2CO)s1	0	0	108	101	106	0	60
C[C@@H]1CN([C@@H](C)CO)C(=O)c2cc(C3=CCCC3)cnc2O[C@H]1CN(C)S(=O)(=O)c1cn(C)cn1	0	0	0	-	-	-	-
C[C@H]1CCCCO[C@H](CN(C)C(=O)C2CCCCC2)[C@@H](C)CN([C@@H](C)CO)C(=O)c2cc(NC(=O)Nc3ccc(F)cc3)ccc2O1	0	0	0	-	-	-	-
C[C@H](CO)N1C[C@H](C)[C@@H](CN(C)S(=O)(=O)c2ccccc2)Oc2c(NC(=O)C3CCOCC3)cccc2C1=O	0	0	-	-	-	-	-
CCCC#Cc1ccc([C@@H]2[C@H](C#N)N(C(=O)C3CC3)[C@H]2CO)cc1	0	0	98	107	108	0	0
COc1ccc2c3c(n(C)c2c1)[C@H](CO)N(C(=O)C1CC1)CC31CN(C(=O)Nc2cccc(F)c2)C1	0	0	-	-	-	-	-
C[C@H](CO)N1C[C@H](C)[C@@H](CN(C)Cc2ccc3c(c2)OCO3)OCCCC[C@H](C)Oc2ccc(NC(=O)Nc3ccccc3)cc2C1=O	0	0	0	-	-	-	-
C[C@@H]1CN([C@@H](C)CO)C(=O)c2c(c3ccccc3n2C)-c2ccccc2CO[C@H]1CN(C)C(=O)c1ccc(F)cc1	-	0	0	-	-	-	-
C[C@H]1CN([C@@H](C)CO)S(=O)(=O)c2ccc(-c3cccc(F)c3)cc2O[C@@H]1CN(C)S(=O)(=O)c1ccccc1	0	0	119.5	96.4	0	37.2	41.2
COCC(=O)N1CC[C@@H]2[C@H]1c1cc(-c3ccc(F)cc3)ccc1N(C)[C@@H]2CO	0	0	0	-	-	-	-
COCC#Cc1ccc2c(c1)O[C@H](CN(C)S(=O)(=O)c1cccc(OC)c1)[C@H](C)CN([C@H](C)CO)S2(=O)=O	0	0	0	-	-	-	-
NCC[C@H]1CC[C@@H](NC(=O)Cc2ccncc2)[C@H](CO)O1	0	0	0	-	-	-	-
CC(C)NC(=O)N(C)C[C@@H]1Oc2c(NS(C)(=O)=O)cccc2C(=O)N([C@H](C)CO)C[C@@H]1C	0	0	0	-	-	-	-
COc1ccccc1-c1ccc([C@@H]2[C@@H](C#N)N(C(=O)C3CCCCC3)[C@@H]2CO)cc1	0	0	0	-	-	-	-
C[C@H]1CN([C@@H](C)CO)C(=O)c2cccc(NC(=O)c3ccc(-c4nccs4)cc3)c2O[C@H]1CN(C)C(=O)Nc1cccc2ccccc12	0	0	0	-	-	-	-
C[C@H](CO)N1C[C@H](C)[C@H](CN(C)S(C)(=O)=O)Oc2ncc(C#CC(C)(C)O)cc2C1=O	0	0	0	-	-	-	-
COc1ccc(C#Cc2ccc3c(c2)O[C@H](CN(C)C(=O)NC2CCCCC2)[C@@H](C)CN([C@H](C)CO)S3(=O)=O)cc1	0	0	?	106	0	0	33
COc1ccccc1-c1ccc2c(c1)O[C@H](CN(C)S(=O)(=O)c1ccc(C)cc1)[C@H](C)CN([C@H](C)CO)S2(=O)=O	0	0	120	100	?	0	53
C[C@H](CO)N1C[C@H](C)[C@@H](CN(C)Cc2ccc(C(F)(F)F)cc2)Oc2ccc(NS(=O)(=O)c3ccccc3)cc2C1=O	0	0	0	-	-	-	-
C[C@@H]1CN([C@@H](C)CO)C(=O)c2c(c3ccccc3n2C)-c2ccccc2CO[C@H]1CN(C)Cc1cccnc1	0	0	0	-	-	-	-

Assay outcomes deposited in PubChem BioAssay by Broad Institute.
